# Experimental data reported in the supplement of paper PMC8728848.
# The entries come from a sample that favours the strongest signals as a whole.
# Experiments:
# Test in all cases: glycan array binding signal (z-score within array); higher = stronger binding
# Settings in all cases: glycan notation: IUPAC condensed, linker removed
# Fuc(a1-2)Gal(b1-4)GlcNAc = target: Fuc(a1-2)Gal(b1-4)GlcNAc
# Summary of the method: (§1)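 From the Consortium for Functional Glycomics database, 3228 arrays were curated, keeping only those whose protein sequence was available. Binding is given as a within-array Z-score averaged across arrays sharing a protein sequence and across linkers. Negative Z-scores can be read as non-binding.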
# [1] = target: Fuc(a1-2)Gal(b1-4)GlcNAc(b1-3)Gal(b1-4)GlcNAc(b1-3)Gal(b1-4)GlcNAc
# Summary of the method: as §1
# Fuc(a1-2)[Gal(a1-3)]Gal = target: Fuc(a1-2)[Gal(a1-3)]Gal
# Summary of the method: as §1
# Gal(a1-3)Gal(b1-4)GlcNAc = target: Gal(a1-3)Gal(b1-4)GlcNAc
# Summary of the method: as §1
# [2] = target: Gal(a1-3)[Gal(a1-4)]Gal(b1-4)GlcNAc
# Summary of the method: as §1
# [3] = target: Gal(b1-4)GlcNAc(b1-6)GalNAc
# Summary of the method: as §1
# Gal3S(b1-4)Glc = target: Gal3S(b1-4)Glc
# Summary of the method: as §1
# Gal4S(b1-4)GlcNAc = target: Gal4S(b1-4)GlcNAc
# Summary of the method: as §1
# Gal6S(b1-4)Glc = target: Gal6S(b1-4)Glc
# Summary of the method: as §1
# [4] = target: GlcNAc(b1-3)[GlcNAc(b1-6)]GlcNAc(b1-4)GlcNAc
# Summary of the method: as §1
# [5] = target: Man(a1-2)Man(a1-2)Man(a1-6)[Man(a1-3)]Man
# Summary of the method: as §1
# [6] = target: Neu5Ac(a2-3)Gal(b1-4)GlcNAc(b1-3)Gal(b1-4)GlcNAc(b1-3)Gal(b1-4)GlcNAc
# Summary of the method: as §1
# [7] = target: Neu5Ac(a2-3)Gal(b1-4)[Fuc(a1-3)]GlcNAc
# Summary of the method: as §1
# [8] = target: Fuc(a1-2)Gal6S(b1-4)Glc6S
# Summary of the method: as §1
# [9] = target: Fuc(a1-2)Gal6S(b1-4)GlcNAc
# Summary of the method: as §1
# [10] = target: Fuc(a1-2)[Gal(a1-3)]Gal(b1-4)GlcNAc
# Summary of the method: as §1
# [11] = target: Fuc(a1-2)[Gal(a1-4)]Gal(b1-4)GalNAc
# Summary of the method: as §1
# [12] = target: Fuc(a1-2)[GalNAc(a1-3)]Gal(b1-3)GlcNAc
# Summary of the method: as §1
# [13] = target: Fuc(a1-2)[GalNAc(a1-3)]Gal(b1-4)GlcNAc
# Summary of the method: as §1
# [14] = target: Fuc(a1-2)[GalNAc(a1-4)]Gal(b1-4)GlcNAc
# Summary of the method: as §1
# [15] = target: Fuc(a1-3)[Gal(b1-4)]GlcNAc(b1-4)Gal(b1-4)[Fuc(a1-3)]GlcNAc(b1-4)Gal(b1-4)[Fuc(a1-3)]GlcNAc
# Summary of the method: as §1
# [16] = target: Fuc(a1-3)[Gal3S(b1-4)]GlcNAc6S
# Summary of the method: as §1
# Gal(a1-4)GlcNAc = target: Gal(a1-4)GlcNAc
# Summary of the method: as §1
# [17] = target: Gal(b1-3)GalNAc(b1-3)Gal(a1-4)Gal(b1-4)Glc
# Summary of the method: as §1
# [18] = target: Gal(b1-3)[Neu5Ac(a2-6)]GlcNAc(a1-4)Gal(b1-4)Glc
# Summary of the method: as §1
# [19] = target: Gal(b1-4)GalNAc(b1-3)[Fuc(a1-2)]Gal(b1-4)GlcNAc
# Summary of the method: as §1
# [20] = target: Gal3S(b1-3)[Fuc(a1-4)]GlcNAc
# Summary of the method: as §1
# GalNAc(a1-3)GalNAc = target: GalNAc(a1-3)GalNAc
# Summary of the method: as §1
# [21] = target: GalNAc(b1-3)Gal(a1-4)Gal(b1-4)GlcNAc
# Summary of the method: as §1
# GlcNAc(b1-3)Gal = target: GlcNAc(b1-3)Gal
# Summary of the method: as §1
# [22] = target: GlcNAc(b1-3)Gal(b1-3)GalNAc
# Summary of the method: as §1
# [23] = target: GlcNAc(b1-4)Gal(b1-4)GlcNAc
# Summary of the method: as §1
# [24] = target: GlcNAc(b1-4)GlcNAc(b1-4)GlcNAc(b1-4)GlcNAc(b1-4)GlcNAc(b1-4)GlcNAc
# Summary of the method: as §1
# GlcNAc(b1-6)GalNAc = target: GlcNAc(b1-6)GalNAc
# Summary of the method: as §1
# Kdn(a2-3)Gal(b1-3)GlcNAc = target: Kdn(a2-3)Gal(b1-3)GlcNAc
# Summary of the method: as §1
# [25] = target: Neu5Ac(a2-3)Gal(b1-3)GalNAc
# Summary of the method: as §1
# [26] = target: Neu5Ac(a2-3)Gal(b1-3)GalNAc6S
# Summary of the method: as §1
# [27] = target: Neu5Ac(a2-3)Gal(b1-4)GlcNAc(b1-3)Gal(b1-3)GlcNAc
# Summary of the method: as §1
# [28] = target: Neu5Ac(a2-3)Gal(b1-4)GlcNAc(b1-3)Gal(b1-4)[Fuc(a1-3)]GlcNAc
# Summary of the method: as §1
# [29] = target: Fuc(a1-3)[Gal3S(b1-4)]Glc
# Summary of the method: as §1
# Gal(a1-3)Gal(b1-3)Glc = target: Gal(a1-3)Gal(b1-3)Glc
# Summary of the method: as §1
# Gal(a1-6)Glc = target: Gal(a1-6)Glc
# Summary of the method: as §1
# Gal(b1-3)Gal = target: Gal(b1-3)Gal
# Summary of the method: as §1
# [30] = target: Gal(b1-3)GalNAc(b1-3)Gal(b1-4)GlcNAc
# Summary of the method: as §1
# [31] = target: Gal(b1-4)GlcNAc(b1-2)Man(a1-3)[Gal(b1-4)GlcNAc(b1-2)Man(a1-6)]Man(b1-4)GlcNAc(b1-4)GlcNAc
# Summary of the method: as §1
# Gal3S(b1-4)Glc6S = target: Gal3S(b1-4)Glc6S
# Summary of the method: as §1
# Gal3S(b1-4)GlcNAc = target: Gal3S(b1-4)GlcNAc
# Summary of the method: as §1
# Gal3S(b1-4)GlcNAc6S = target: Gal3S(b1-4)GlcNAc6S
# Summary of the method: as §1
# Gal3S6S(b1-4)GlcNAc6S = target: Gal3S6S(b1-4)GlcNAc6S
# Summary of the method: as §1
# Gal6S(b1-4)Glc6S = target: Gal6S(b1-4)Glc6S
# Summary of the method: as §1
# Glc(b1-4)Glc = target: Glc(b1-4)Glc
# Summary of the method: as §1
# [32] = target: Man(a1-3)[Man(a1-6)]Man(b1-4)GlcNAc(b1-4)GlcNAc
# Summary of the method: as §1
# Man(b1-4)GlcNAc = target: Man(b1-4)GlcNAc
# Summary of the method: as §1
# [33] = target: Neu5Ac(a2-3)Gal(b1-4)GlcNAc(b1-3)Gal(b1-4)GlcNAc
# Summary of the method: as §1
# [34] = target: Neu5Ac(a2-3)Gal(b1-4)GlcNAc(b1-6)[Gal(b1-3)]GalNAc
# Summary of the method: as §1
# [35] = target: Neu5Ac(a2-3)Gal(b1-4)GlcNAc6S
# Summary of the method: as §1
# [36] = target: Neu5Ac(a2-3)Gal(b1-4)[Fuc(a1-3)]GlcNAc(b1-3)Gal
# Summary of the method: as §1
# [37] = target: Neu5Ac(a2-8)Neu5Ac(a2-3)Gal(b1-4)Glc
# Summary of the method: as §1
# [38] = target: Neu5Ac(a2-8)Neu5Ac(a2-3)[GalNAc(b1-4)]Gal(b1-4)Glc
# Summary of the method: as §1
# [39] = target: Neu5Gc(a2-3)Gal(b1-3)GlcNAc
# Summary of the method: as §1
binder,measurement,setting,value
"RegIIIalpha (Mus musculus), O09037 (protein) MLPHLVLNSISWMLLSCLLFVFQVQGEDFQKEVPSPRTSCPMGYKAYRSHCYALVMTPKSWFQADLVCQKRPSGHLVSILSGGEASFVSSLVNGRVDNYQDIWIGLHDPTMGQQPNGGGWEWSNSDVLNYLNWDGDPSSTVNRGHCGSLTASSGFLKWGDYYCDGTLPFVCKFKQ",glycan array binding signal (z-score),Fuc(a1-2)Gal(b1-4)GlcNAc,-0.094
same,glycan array binding signal (z-score),[1],0.048
same,glycan array binding signal (z-score),Fuc(a1-2)[Gal(a1-3)]Gal,-0.098
same,glycan array binding signal (z-score),Gal(a1-3)Gal(b1-4)GlcNAc,-0.089
same,glycan array binding signal (z-score),[2],0.002
same,glycan array binding signal (z-score),[3],-0.096
same,glycan array binding signal (z-score),Gal3S(b1-4)Glc,-0.096
same,glycan array binding signal (z-score),Gal4S(b1-4)GlcNAc,0.116
same,glycan array binding signal (z-score),Gal6S(b1-4)Glc,-0.072
same,glycan array binding signal (z-score),[4],-0.081
same,glycan array binding signal (z-score),[5],-0.092
same,glycan array binding signal (z-score),[6],0.002
same,glycan array binding signal (z-score),[7],-0.054
LEA (Lycopersicon esculentum) (protein) NEVFDVPMNETIGVESINASVGGYPRCGAQGDGGNCPSGMCCSVWGWCGKTYGYCAPQNCQKQCPAPYPEGRCGWQADGKSCPNGKCCSYGGWCGTTSDYCARQNCQKQCILPSPPPPPPPPPGFPRPECGLQKNGERCTKPGECCSIWGLCGATYKYCDPQHCQKQCSAPFPPGRCGWQADGRPCPTGQCCSFSGWCGTTSAHCTYPQCVSQCNDPRFPSSLNNRIQSFML,glycan array binding signal (z-score),Fuc(a1-2)Gal(b1-4)GlcNAc,1.11
same,glycan array binding signal (z-score),[8],-0.512
same,glycan array binding signal (z-score),[9],-0.55
same,glycan array binding signal (z-score),[10],2.51
same,glycan array binding signal (z-score),[11],2.53
same,glycan array binding signal (z-score),[12],-0.547
same,glycan array binding signal (z-score),[13],2.5
same,glycan array binding signal (z-score),[14],2.62
same,glycan array binding signal (z-score),[15],-0.541
same,glycan array binding signal (z-score),[16],0.546
same,glycan array binding signal (z-score),Gal(a1-4)GlcNAc,-0.545
same,glycan array binding signal (z-score),[17],-0.547
same,glycan array binding signal (z-score),[18],-0.546
same,glycan array binding signal (z-score),[19],2.17
same,glycan array binding signal (z-score),[3],0.621
same,glycan array binding signal (z-score),[20],-0.518
same,glycan array binding signal (z-score),Gal6S(b1-4)Glc,-0.518
same,glycan array binding signal (z-score),GalNAc(a1-3)GalNAc,-0.553
same,glycan array binding signal (z-score),[21],2.55
same,glycan array binding signal (z-score),GlcNAc(b1-3)Gal,-0.567
same,glycan array binding signal (z-score),[22],-0.526
same,glycan array binding signal (z-score),[23],1.96
same,glycan array binding signal (z-score),[24],2.26
same,glycan array binding signal (z-score),GlcNAc(b1-6)GalNAc,-0.545
same,glycan array binding signal (z-score),Kdn(a2-3)Gal(b1-3)GlcNAc,-0.443
same,glycan array binding signal (z-score),[5],-0.296
same,glycan array binding signal (z-score),[25],-0.56
same,glycan array binding signal (z-score),[26],-0.466
same,glycan array binding signal (z-score),[27],-0.129
same,glycan array binding signal (z-score),[28],-0.542
"FBG4 (Homo sapiens), Q96EF6 (protein) MGARLSRRRLPADPSLALDALPPELLVQVLSHVPPRSLVTRCRPVCRAWRDIVDGPTVWLLQLARDRSAEGRALYAVAQRCLPSNEDKEEFPLCALARYCLRAPFGRNLIFNSCGEQGFRGWEVEHGGNGWAIEKNLTPVPGAPSQTCFVTSFEWCSKRQLVDLVMEGVWQELLDSAQIEICVADWWGARENCGCVYQLRVRLLDVYEKEVVKFSASPDPVLQWTERGCRQVSHVFTNFGKGIRYVSFEQYGRDVSSWVGHYGALVTHSSVRVRIRLS",glycan array binding signal (z-score),Fuc(a1-2)Gal(b1-4)GlcNAc,-0.263
same,glycan array binding signal (z-score),[9],-0.475
same,glycan array binding signal (z-score),[29],-0.408
same,glycan array binding signal (z-score),Gal(a1-3)Gal(b1-3)Glc,-0.259
same,glycan array binding signal (z-score),Gal(a1-4)GlcNAc,-0.495
same,glycan array binding signal (z-score),Gal(a1-6)Glc,1.59
same,glycan array binding signal (z-score),Gal(b1-3)Gal,-0.536
same,glycan array binding signal (z-score),[30],-0.307
same,glycan array binding signal (z-score),[31],0.176
same,glycan array binding signal (z-score),Gal3S(b1-4)Glc6S,2.36
same,glycan array binding signal (z-score),Gal3S(b1-4)GlcNAc,0.201
same,glycan array binding signal (z-score),Gal3S(b1-4)GlcNAc6S,2.01
same,glycan array binding signal (z-score),Gal3S6S(b1-4)GlcNAc6S,6.42
same,glycan array binding signal (z-score),Gal6S(b1-4)Glc6S,3.24
same,glycan array binding signal (z-score),[21],-0.171
same,glycan array binding signal (z-score),Glc(b1-4)Glc,0.332
same,glycan array binding signal (z-score),[24],1.31
same,glycan array binding signal (z-score),[32],0.275
same,glycan array binding signal (z-score),Man(b1-4)GlcNAc,-0.448
same,glycan array binding signal (z-score),[25],-0.559
same,glycan array binding signal (z-score),[33],-0.49
same,glycan array binding signal (z-score),[34],-0.301
same,glycan array binding signal (z-score),[35],0.103
same,glycan array binding signal (z-score),[36],-0.522
same,glycan array binding signal (z-score),[37],-0.41
same,glycan array binding signal (z-score),[38],-0.266
same,glycan array binding signal (z-score),[39],-0.432
